“And” between values parts separate entries of the source, which are not always exact repeats. Identical values can stand only once. Counter-ions that a name gives are not always drawn. ± gives the standard deviation of the averaged measurements.
Key:
Molm13 = test: cell viability relative to DMSO control (bortezomib = 0%); higher = less growth inhibition; details: 10 nM; 72 h
Outline: (§1)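 Acute myeloid leukemia cells, 1000 per well in 50 µL, were incubated for 72 h on 384-well plates with 679 approved and investigational compounds, each at a single 10 nM dose. Viability was read by CellTiter-Glo luminescence. Values were expressed as percentages through per-plate linear regression against DMSO-treated (100%) and positive-control-treated (0%) cells.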

Mv4-11 = test: as above; details: 10 nM; 72 h
Outline: as §1

Structure (SMILES)	cell viability (Molm13)	cell viability (Mv4-11)
NC[C@@](O)(c1ccc(Cl)cc1)c1ccc(-c2cn[nH]c2)cc1	108 ± 8.3%	123 ± 20%
NC(=O)Nc1cc(-c2cccc(F)c2)sc1C(=O)N[C@H]1CCCNC1	-11.2 ± 3.9%	-9.83 ± 4.2%
CCOc1cc(/C=C(\C#N)C(N)=O)cc(CSc2ccccc2)c1O	101 ± 44%	115 ± 15%
FC(F)(F)c1ccc(CNc2ccc(Cc3c[nH]c4ncccc34)cn2)cc1	76.9 ± 16%	110 ± 3.2%
O=C(NC(CO)c1ccc(F)c(Cl)c1)c1cc(-c2[nH]ncc2-c2cccc(Cl)c2)c[nH]1 (stereo not given)	116 ± 16%	110 ± 7.8%
COc1cc2nccc(Oc3ccc(NC(=O)Nc4ccc(F)cc4F)c(F)c3)c2cc1OC	98.1 ± 2.7%	103 ± 5.7%
CONC(=O)c1ccccc1Nc1cc(Nc2cc(C)nn2C(C)C)ncc1Cl	105 ± 9.6%	105 ± 1.3%
O=C1NC(=O)C(c2cnc3ccccn23)=C1c1cn2c3c(cc(F)cc13)CN(C(=O)N1CCCCC1)CC2	125 ± 6.1%	89.9 ± 4.6%
O=C1NCCSc2c1sc1ccc(O)cc21	92.9 ± 24%	103 ± 14%
CC(C)Oc1ccc(C(=O)N[C@H](CNC(=O)CN(C)C)Cc2ccc(-c3cn4cccc([C@H](C)O)c4n3)cc2)cc1Cl	110 ± 19%	121 ± 9.3%
CC#CC(=O)Nc1ccc2ncnc(Nc3cccc(Br)c3)c2c1	99.9 ± 3.4%	98.9 ± 4.2%
Cc1ccc(-c2csc3ncnc(SCCC(=O)O)c23)cc1	108 ± 3.3%	117 ± 10%
Oc1ccc(Nc2nc(-c3ccc(Cl)cc3)cs2)cc1 [Sphingosine Kinase Inhibitor 2]	101 ± 17%	108 ± 7.4%
CS(=O)(=O)CCNCc1ccc(-c2ccc3ncnc(Nc4ccc(OCc5cccc(F)c5)c(Cl)c4)c3c2)o1 [Lapatinib ditosylate monohydrate]	137 ± 32%	108 ± 17%
CC(C)c1ccc2oc3nc(N)c(C(=O)O)cc3c(=O)c2c1 [Amlexanox]	96.8 ± 11%	92.6 ± 2.2%
NCC(=O)Nc1ccc(-n2nc(C(F)(F)F)cc2-c2ccc3c(ccc4ccccc43)c2)cc1	114 ± 8.5%	101 ± 12%
Cn1cc(C2=C(c3cn(CCCSC(=N)N)c4ccccc34)C(=O)NC2=O)c2ccccc21 [Bisindolylmaleimide IX (mesylate)]	99.3 ± 4.7%	104 ± 12%
CCN1CCN(c2ccc(Nc3cc(N(C)C(=O)Nc4c(Cl)c(OC)cc(OC)c4Cl)ncn3)cc2)CC1	110 ± 17%	106 ± 16%

Structure (SMILES)	cell viability (Molm13)	cell viability (Mv4-11)
COCCOc1cnc2ccn([C@H](C)c3nnc4c(F)cc(-c5cnn(C)c5)cn34)c(=O)c2c1	104 ± 13%	115 ± 1.6%
CC(C)(C)NS(=O)(=O)c1cncc(-c2cc(F)c3nc(N)nn3c2)c1	95.9 ± 22%	105 ± 1.1%
O=C(c1ccc(/C=C/c2n[nH]c3ccccc23)cc1)N1CCNCC1	104 ± 4.2%	92.9 ± 17%
CC[C@H](Nc1ncnc2[nH]cnc12)c1nc2cccc(F)c2c(=O)n1-c1ccccc1 [CAL-101 (Idelalisib, GS-1101)]	93.7 ± 22%	105 ± 6.2%
Oc1cccc(-c2nc(N3CCOCC3)c3oc4ncccc4c3n2)c1	94.1 ± 2.2%	104 ± 8.7%
O=C1NC(=O)/C(=C/c2ccc3nccc(-c4ccncc4)c3c2)S1	106% and 113%	103% and 115%
COc1cc2ncnc(Nc3ccccc3)c2cc1OC	97.1 ± 10%	107 ± 12%
COc1cc2ncnc(Nc3ccc(F)c(Cl)c3)c2cc1OCCCN1CCOCC1 [Gefitinib]	114.4 ± 0.96%	120 ± 1.4%
Cn1ncc(Cl)c1-c1cc(C(=O)N[C@H](CN)Cc2cccc(F)c2)sc1Cl [Afuresertib]	111 ± 4.8%	113 ± 2.5%
Cc1nc(NC(=O)N2CCC[C@@H]2C(N)=O)sc1-c1ccnc(C(C)(C)C(F)(F)F)c1 [BYL-719(Alpelisib)]	113 ± 6.5%	102 ± 15%
CNC(=O)c1c(C)oc2cc(Oc3ncnc4cc(OC)c(OC)cc34)ccc12 [Fruquintinib]	103 ± 25%	106 ± 2.8%
COc1ccc2c(c1)c(C1=C(c3c[nH]c4ccccc34)C(=O)NC1=O)cn2CCCN(C)C	85.4 ± 2%	103 ± 7.6%
COc1ccc2c3n(c(=NC(=O)c4cccnc4)nc2c1OC)CCN3	88.7 ± 7%	102 ± 2.9%
O=C(NC[C@H](O)CO)c1ccncc1Nc1ccc(I)cc1F	91.6% and 95%	103% and 92.3%
Cc1cncc2cccc(S(=O)(=O)N3CCCNC[C@@H]3C)c12 [(S)-H-1152 (hydrochloride)]	100 ± 4.3%	101 ± 3%
Cc1cnc(NC(=O)Nc2cc(Br)c(C)cc2OC[C@@H]2CNCCO2)cn1	101 ± 11%	109 ± 8.1%
Cc1ccc2nc(-n3[nH]c(C)c(Cc4ccccc4)c3=O)[nH]c2c1	103 ± 0.84%	106 ± 4.3%
